VP16 counter: Gal4-VP16 reporter inhibition counter-screen. 3.5% of 310,000 active. Potency, µM (highest dose often 53.6 µM), for inactives: at the highest dose activity, negative = inhibition, hits mostly inhibitors. Drosophila S2 Gal4-VP16 UAS-luciferase, luminescence, 20 h;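 further: Gal4-VP16 expression switched on by copper sulfate through the metallothionein promoter; potency means the concentration at half of the fitted maximal effect; on the % scale 0 is the no-effect control and ±100 the full control effect; nearly all actives have a fitted effect of over 50% in size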
RORg inh: ROR gamma (mouse) transcription inhibition; P51450; Drosophila S2 Gal4-RORgamma UAS-luciferase reporter, 20 h; Potency, µM (doses to about 53.6 µM), without a hit: top-dose activity change, negative = inhibition, actives largely listed as inhibitors; 5.4% of 310,000 active; further: potency means the concentration at half of the fitted maximal effect; on the % scale 0 is the no-effect control and ±100 the full control effect; nearly all actives have a fitted effect of over 60% in size
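Luciferase reporter read in Schneider cells carrying Gal4-RORγ (mouse) and UAS-Photinus luciferase; cells given compound 1 h before 700 uM copper sulfate induction, then incubated 20 h at ambient temperature.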
uPA surface inh: cell surface uPA generation inhibition; cell surface uPA generation assay, qHTS; Potency, µM (doses to about 38.3 µM), inactives show at the top dose activity change, negative = inhibition, hits mostly inhibitors; 0.31% of 330,000 active; AID 540303; active means well fitted inhibition curve with a large enough effect; inconclusive means small, poorly fitted or top-dose-only effect; inactive means no such curve, though single readings can be large or run the other way; tested in mouse RAW 264.7 cells; further: potency means the concentration at half of the fitted maximal effect; on the % scale 0 is the no-effect control and ±100 the full control effect; nearly all actives have a fitted effect of over 55% in size
TRPV1 potentiator: enhances activation of the human vanilloid receptor TRPV1. Q8NER1. TRPV1-expressing cells, Fluo-8 calcium influx, capsaicin EC20 potentiation. potentiation, % at 8.33 µM. 0.02% of 320,000 active. AID 540277; in the data active means potentiation above about 80%; inconclusive means between about 30% and that limit; further: 0% is about no effect
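TRPV1-expressing cells were cultured overnight at 35.5C and loaded with Fluo-8 calcium dye for 40 to 90 min at room temperature. After a 10 s baseline, compound was added and calcium influx was read kinetically for 3 min (ex 480/em 520 nm).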
TRPV1 ag: activates the human vanilloid receptor TRPV1 | AID 540275 | TRPV1-expressing cells, Fluo-8 calcium influx, agonist mode | Q8NER1 | 0.19% of 320,000 active | activation, % at 8.33 µM; in the data active means activation above about 80%; inconclusive means between about 30% and that limit; further: 0% is about no effect
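TRPV1-expressing cells were cultured overnight at 35.5C and loaded with Fluo-8 calcium dye for 40 to 90 min at room temperature. After a 10 s baseline, compound was added and calcium influx was read kinetically for 3 min (ex 480/em 520 nm).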
Numbers without * were called inactive; u = inconclusive; x = not tested or not shown; [ ] = dose if it differs, or a comment. Compounds with a hit are over-represented: about 5.8% of the library has one in this group of screens. Unless noted, the call rests on the fitted dose curve; in most records, active means well fitted curve in the direction sought with a large enough effect; inconclusive means small, poorly fitted or top-dose-only effect, or another doubt; inactive means no such curve, though single readings can be large; an effect the other way counts as inactive or inconclusive.

SMILES | VP16 counter | RORg inh | uPA surface inh | TRPV1 potentiator | TRPV1 ag
CSc1nnc(NC(=O)c2nc(S(=O)(=O)Cc3cccc(C)c3)ncc2Cl)s1 | 18µM* | u | -2% | 29 | 1
O=c1c2c3c(sc2n2c(=S)[nH]nc2n1-c1ccccc1)CCC3 | 6% | 0% | 1% | -1 | 1
COc1cc(C(=O)OCC#N)ccc1OCc1c(C)noc1C | -7% | -24% | 11µM* | -3 | -3
O=C(NC(=S)N1CCOCC1)C12CCC3CC(CC(C3)C1)C2 | 1.8µM* | 1.3µM* | -9% | 12 | -6
Cc1ccnc(NC(=O)Cc2ccc(-c3ccccc3)cc2)c1 | u | 11µM* | u | -1 | u
COc1ccc2c(-c3ccccc3)cc(=O)[nH]c2c1 | 17% | 22% | x | -6 | 12
Cc1ccc(-n2nnnc2C(Cl)(Cl)c2nnnn2-c2ccc(C)cc2)cc1 | 7.1µM* | 18µM* | -17% | -5 | 24
CC1CC(C)CN(C(=O)c2cc(S(=O)(=O)N3CCCCC3)ccc2Cl)C1 (stereo unspecified) | x | x | u | -13 | 104*
CC(C)(C)NC(=S)Nc1ccc(Nc2ccccc2)cc1 | 7.1µM* | 1.8µM* | x | -7 | 4
O=C(Nc1nc2ccccc2[nH]1)c1cc(F)cc(F)c1 | u | -24% | -4% | -5 | 0
c1cncc(-c2cncnc2NCc2cccs2)c1 | 8% | 20% | x | x | x
O=C(Nc1ccccc1)c1ccc(CN2CCc3ccccc3C2)cc1 | 20% | 37% | 2% | 15 | u
Cc1ccc(N2C(=O)[C@@H]3[C@H](C2=O)[C@H]2C=CC=NN2[C@@H]3C(=O)Nc2ccc(Cl)cc2)cc1 | u | 10µM* | 6% | 1 | 3
CCNC(=S)N/N=C/c1sccc1C | 3.2µM* | 0.4µM* | x | 2 | -1
COc1cc(C(=O)NCC(=O)OCC(=O)Nc2nnc(-c3ccccc3)o2)cc(OC)c1OC | x | x | 18% | -4 | -1
CC(c1ccccc1)N1CCN(C(=O)CCl)CC1 (stereo unspecified) | 21% | -34% | 8.9µM* | -7 | 2
CC(=O)/C(=C/c1ccccc1)C(=O)Nc1ccccc1C | u | u | 2.8µM* | 16 | 1
CCc1sc(C(=O)Nc2cccc(C(C)=O)c2)cc1C | u | 7.9µM* | -8% | -19 | u
Cc1ccc(-n2nnnc2-c2cnc(N3CCCC3)nc2C(F)(F)F)cc1 | 16µM* | u | -4% | -18 | 0
CC(=O)Nc1cc2c3ccccc3ccc2c2ccccc12 | x | x | 4% | x | x
NS(=O)(=O)c1ccc(CCNC(=O)Cc2ccccc2[N+](=O)[O-])cc1 | 9% | 4% | -2% | 5 | 1
Cc1ccccc1-c1nn[nH]n1 | 2% | 19% | x | 7 | -3
CN1C(=O)/C(=C/c2cn(CC(=O)NCc3ccco3)c3ccccc23)NC1=S | 6% | -20% | x | 15 | 4
NC(N)=NCCC[C@H](N)C(=O)NCC(=O)N[C@@H](CC(=O)O)C(=O)N[C@@H](CO)C(=O)O | -7% | 27% | x | x | x
C=CCn1c(SCC(=O)NC2CCCC2)nnc1-c1ccccn1 | -4% | 5.6µM* | -10% | 5 | 0
SMILES | VP16 counter | RORg inh | uPA surface inh | TRPV1 potentiator | TRPV1 ag
COC(=O)c1ccc(N2CN=C(c3ccc(C)cc3)NC2=S)cc1 | -3% | 12% | -4% | -9 | 10
COc1ccc(OC)c(CNC(=O)CCn2c(=O)c3cccn3c3ccc(F)cc32)c1 | 0% | -7% | 5% | u | 0
COc1ccc(-c2c(C3C4C=CCCC4(C)C(=O)N3Cc3ccccc3)ccc3ccccc23)cc1 (stereo unspecified) | -17% | -24% | x | x | x
CC(C)(C)c1ccc(C(=O)O)c(C(=O)c2ccccc2)c1 | -14% | 1% | 1% | 12 | -2
Cc1cccc(Nc2nc(N)nc(CCl)n2)c1 | 10µM* | u | -9% | 4 | 9
CCCc1ccc2oc(C(=O)N(Cc3nccn3C)C(C)C)c(C)c2c1 | -3% | 11µM* | 13% | -5 | 4
C[C@H]1OC(=O)CC[C@@H]2[C@]1(C)CCC1[C@@]2(C)CC[C@@]2(C)C3CC(C)(C)CC[C@]3(CO)CC[C@]12C (stereo partly specified) | 6% | -17% | x | x | x
CCCNC(=O)OC[C@@H]1O[C@H](CCO/N=C\C[C@H]2C=C[C@H](OC(C)=O)[C@@H](COC(C)=O)O2)C=C[C@@H]1Oc1ccc(OC)cc1 | -2%[10 µM] | 16%[10 µM] | x | x | x
COc1ccc2c(c1)c(=O)oc1cc(OCC(=O)N3CCC(C)CC3)ccc12 | -23% | -25% | x | -4 | u
Clc1cccc(N2CCN(c3nnnn3-c3ccccc3)CC2)c1 | -8% | 17% | -30% | -4 | 25
CCOc1cccc(C(=O)NC(=S)NCc2cccnc2)c1 | u | u | 8% | 11 | 5
O=C(O)CSc1cc(NS(=O)(=O)c2cccc([N+](=O)[O-])c2)c2ccccc2c1O | u | u | -6% | 6 | -2
COc1ccc(/C=C/c2cc(C(=O)O)c3ccccc3n2)cc1 | 1.4µM* | 1.1µM* | -12% | 1 | 1
O=C(Nc1ccccc1Cl)c1ccc([N+](=O)[O-])o1 | 16µM* | 10µM* | -15% | 3 | 0
COc1ccccc1OCC(=O)N/N=C/c1cccc2cccnc12 | u | 18µM* | -7% | -1 | -1
COc1cccc(-c2nnc(-c3ccco3)o2)c1 | -28% | -35% | -13% | 1 | 7
Cc1cc(OCCCC(=O)NCCc2nnc3ccccn23)ccc1Cl | x | x | -13% | x | x
COC(C(=O)Nc1ccc(F)cc1)c1ccccc1 (stereo unspecified) | -2% | 43% | 0% | 4 | -2
C=CCn1c(-c2ccc(OC)cc2)csc1=Nc1c(C)n(C)n(-c2ccccc2)c1=O | 1% | 30% | 1% | 11 | -2
CN(C)S(=O)(=O)c1cccc(NC(=S)N/N=C/c2ccco2)c1 | 3.2µM* | 1.1µM* | -10% | 2 | 4
COc1ccc(Nc2nc(N3CCCCC3)c3ccccc3n2)cc1 | 7.1µM* | 18µM* | -5% | -21 | 22
CN(C)c1ccc(/C=N/Nc2nncc3ccccc23)cc1 | u | u | -12% | -27 | 27
CCOC(=O)c1c(-c2ccc(OC)cc2)csc1/N=C/C1C(=O)CCCC1=O | u | 3.2µM* | -5% | -14 | 5
O=C(c1ccc(-c2ccccc2)cc1)N1CCN(c2ccccn2)CC1 | 2% | -4% | 0% | 2 | u
O=C(CSc1ccc(S(=O)(=O)N2CCCCC2)cn1)Nc1ccccc1Br | x | x | 0% | -4 | 26
O=C(N/N=C/c1c(O)ccc2ccccc12)c1[nH]ncc1Br | 4.5µM* | 2.5µM* | 2% | -11 | 15
Cc1cccc(NC(=S)NC(C)(C)CC(C)(C)C)c1 | 8.9µM* | 2.2µM* | 1% | -10 | u
